About 83,000 compounds went through this panel and 20% of them were active in at least one assay; those are over-represented in the sample as a whole.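 Testing used 96-well plates and a 48-hour single-concentration exposure. Example: -40 means 40% of the starting cells died.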 Values without a mark were called inactive. Active and inactive are the calls of the source. How the source made its calls: active means growth percent below 10; inactive means the rest.

Holding throughout (test): NCI-60 one-dose screen, 48 h (100 = growth as untreated, 0 = no growth, -100 = all killed)
Holding throughout (conditions): 10 µM unless noted

Test [1] concerns SK-MEL-2 melanoma.
In test [2] the test system is SN12C renal.
Test [3] relates to UO-31 renal.
Test [4] concerns TK-10 renal.
Test [5] concerns CAKI-1 renal.
Test [6] relates to A498 renal.
Test [7] concerns CCRF-CEM leukemia.
Test [8] relates to MOLT-4 leukemia.
For test [9], the system named is RPMI-8226 leukemia.
The subject of test [10] is OVCAR-8 ovarian.
For test [11], the system named is OVCAR-5 ovarian.
The subject of test [12] is OVCAR-4 ovarian.
Test [13] has as its system SK-OV-3 ovarian.
Test [14] relates to IGROV1 ovarian.
Test [15] concerns OVCAR-3 ovarian.
The test system of test [16] is HS 578T breast.
The test system of test [17] is NCI/ADR-RES ovarian.
In test [18] the test system is SR leukemia.
The test system of test [19] is ACHN renal.
The subject of test [20] is EKVX NSCLC.

Regarding `Cc1nc(/N=C(\N)NC(=O)Nc2cccc([N+](=O)[O-])c2)sc1C`, the growth in test [1] was 88.1%; in test [2] it was 86.9%; in test [3], 83%; in test [4] it was 110%; in test [5] it was 58.3%; in test [6], 57.2%. The growth was 69.1% in test [7]; 51.5% in test [8]; 74.3% in test [9]; 100% in test [10]; 91.5% in test [11]; 88.6% in test [12]. Besides, the growth in [13] is 101%; in test [14] it was 76.1%; in test [15] it was 95.9%; in test [16], 74.5%; in [17], 46.2%.
For `Cn1ncc2c(=O)nc3c(-c4ccccc4)n[nH]n3c21`, the growth is 112% in [1]; 99.5% in test [2]; 97.1% in test [3]; 99.5% in test [4]; 74.4% in test [5]; 112% in [6]. Further, the growth in test [7] is 127%; in [8] it was 99.6%; in [18], 113%; in [9] it was 123%; in test [10], 99.8%; in test [11] it was 109%. Also, the growth was 100% in test [12]; 103% in test [13]; 95.4% in test [15]; 108% in test [16]; 105% in test [17].
Consider `N#Cc1cnn(-c2nc3c(Cl)cccc3s2)c1N`, for which the growth in test [2] was 88.5%; in [3], 83.2%; in test [19], 67.4%; in test [5], 82.8%; in [6], 97.1%; in test [7], 91.1%. In addition, the growth in test [8] is 92.4%; in [18], 89.9%; in test [9], 95.7%; in [10], 80.8%; in [11], 108%; in [12], -4.16% (active). Moreover, the growth is 78.1% in test [13]; 84% in test [14]; 98.1% in test [15]; 84.2% in [16]; 82% in test [17].
Take `COc1ccc(C(=O)/C=C/c2cccnc2Nc2cc(OC)c(OC)c(OC)c2)cc1`: the growth is 47.4% in test [1]; 8.5% (active) in test [2]; 51.1% in [3]; 44.9% in test [4]; 16.4% in test [19]; 32.2% in [5]. For the same compound, the growth in test [7] was -16.5% (active); in [8], 2.59% (active); in test [18], -0.688% (active); in [9], -21.2% (active); in test [10] it was -0.898% (active); in [11], 37.7%. The growth in test [12] was 39.8%; in test [13] it was 24.7%; in [14], 72%; in test [15], 11.5%; in test [16], 36.7%; in test [17], 4.44% (active).
Regarding `Cc1cc(N2CCCCCC2)nc(NC2CCCC(Nc3ccnc4cc(Cl)ccc34)C2)n1` (centres undefined), the growth in test [1] is -82.2% (active); in test [2] it was -90.7% (active); in test [3], -93.5% (active); in [4], -81.2% (active); in [19], -98.6% (active); in test [6], -74.7% (active). In addition, the growth in test [7] is -29.2% (active); in [8], -51.8% (active); in test [18], -65.8% (active); in test [9], -57% (active); in [10], -85.3% (active); in [11], -24.8% (active). Also, the growth in [12] is -63.9% (active); in test [13] it was -82.8% (active); in test [14] it was -47.1% (active); in [15] it was -78.6% (active); in [16], -51.3% (active); in test [17], -72.2% (active).
For `O=C(N/N=C/c1ccccc1O)c1ccccc1Nc1ccnc(C(F)(F)F)c1`, the growth is 3.03% (active) in [20]; 26.8% in test [2]; 7.98% (active) in test [3]; 34.3% in test [4]; 5.8% (active) in test [19]; -15.9% (active) in [5]. In addition, the growth in test [6] was -5.76% (active); in test [8] it was 5.72% (active); in test [18] it was -13.9% (active); in [9], -22% (active); in [10], 14.9%; in [11], 20.6%. For the same compound, the growth was 22.4% in test [12]; 11.4% in test [13]; 1.57% (active) in test [14]; 35.7% in [15]; 34.3% in test [16]; 7.23% (active) in test [17].
Take `FC(F)(F)c1nc2c(NCc3ccc(-c4ccccc4)cc3)cccc2[nH]1`: the growth in test [2] was 88.4%; in test [3] it was 57.5%; in [4], 79.2%; in test [19] it was 81.6%; in test [5], 73.7%; in [6] it was 48.7%. Moreover, the growth in test [7] is 44.8%; in test [8], 9% (active); in test [18], 7.78% (active); in test [9], 45%; in test [10], 77.2%; in [11], 96.1%. Further, the growth in [12] is 88.9%; in [13], 89.1%; in [14], 85.8%; in test [15] it was 64.9%; in [16], 71.7%; in test [17], 81%.
`COc1ccc(C(=O)c2sc3nc4c(c(-c5cccnc5)c3c2N)CCCC4)cc1OC`: the growth in [2] was 69.8%; in test [3] it was 63.8%; in test [4], 90%; in [19], 77.1%; in [5], 82.8%; in test [6] it was 48.1%. For the same compound, the growth is 55.5% in [7]; 41.4% in test [8]; 37.8% in test [18]; 4.67% (active) in test [9]; 85% in test [10]; 86.4% in test [11]. Besides, the growth was 74% in test [12]; 104% in test [13]; 117% in test [14]; 89.9% in [15]; 65.8% in test [16]; 89.3% in test [17].
With `CCCCn1cnc2c(Sc3c([N+](=O)[O-])ncn3C)nc(N)nc21`, the growth is 112% in test [1]; 97.6% in test [2]; 69.1% in test [3]; 102% in test [4]; 99.8% in test [19]; 86.9% in test [7]. Further, the growth was 49.5% in test [8]; 56.1% in test [18]; 52.3% in test [9]; 91.4% in test [10]; 97.6% in test [11]; 89.9% in [12]. Besides, the growth in test [13] was 101%; in test [15], 103%; in [16], 101%; in test [17], 109%.
`CN(C)CCCNc1c2ccccc2nc2ccccc12`: the growth in test [1] is 99.9%; in test [2] it was 95.8%; in test [3] it was 103%; in [4], 81.6%; in test [19], 100%; in test [5], 106%. Further, the growth is 102% in [6]; 86.9% in test [7]; 86.9% in test [18]; 100% in test [9]; 92% in test [10]; 87.4% in test [12]. The growth in [13] is 95.8%; in test [14], 97.5%; in test [15], 103%; in [16] it was 75.7%.
In the case of `COc1cccc(/C=N/NC(=O)c2ccccc2Nc2ccnc(C(F)(F)F)c2)c1O`, the growth was 10.5% in test [20]; 21.2% in test [2]; 7.6% (active) in test [3]; 28.7% in [4]; -2.16% (active) in test [5]; -13% (active) in test [6]. The growth is 34.1% in test [8]; 30.3% in test [18]; -18.8% (active) in [9]; 19.7% in test [10]; 20.7% in test [11]; 27.9% in test [12]. Moreover, the growth in test [13] was 8.06% (active); in test [14], 4.92% (active); in [15], 43.2%; in [17] it was 6.84% (active).

For the origin of these results see PubChem BioAssay (NCI).
